Data on eleven molecules can be found in ChEMBL document CHEMBL1961873, “Compounds: GSK PKIS; Assays: Nanosyn kinase panel” (2012).

The target in assay [1] is Rho-associated protein kinase 1 (Homo sapiens) (UniProt Q13464). The following applies: at 1 µM.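 Also: reported values are mean percent inhibition of ROCK1.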
Assay [2] has as its target Rho-associated protein kinase 2 (Homo sapiens) (UniProt O75116). The following applies: at 0.1 µM.
Assay [3] shares this target. Particulars: at 1 µM.
Assay [4] deals with Ribosomal protein S6 kinase alpha-1 (Homo sapiens) (UniProt Q15418). Particulars: at 0.1 µM.
For assay [5] the target is unchanged. The following applies: at 1 µM.
Assay [6] has as its target Ribosomal protein S6 kinase alpha-3 (Homo sapiens) (UniProt P51812). Particulars: at 0.1 µM.
The target is the same in assay [7]. The following applies: at 1 µM.
Assay [8] addresses Ribosomal protein S6 kinase alpha-2 (Homo sapiens) (UniProt Q15349). Particulars: at 0.1 µM.
For assay [9] the target is unchanged. The following applies: at 1 µM.
The target in assay [10] is Ribosomal protein S6 kinase alpha-6 (Homo sapiens) (UniProt Q9UK32). Particulars: at 0.1 µM.
Assay [11] has the same target. The following applies: at 1 µM.
Assay [12] addresses T1, Serine/threonine-protein kinase Sgk1 (Homo sapiens) (UniProt O00141).
T1 sequence (whole entry): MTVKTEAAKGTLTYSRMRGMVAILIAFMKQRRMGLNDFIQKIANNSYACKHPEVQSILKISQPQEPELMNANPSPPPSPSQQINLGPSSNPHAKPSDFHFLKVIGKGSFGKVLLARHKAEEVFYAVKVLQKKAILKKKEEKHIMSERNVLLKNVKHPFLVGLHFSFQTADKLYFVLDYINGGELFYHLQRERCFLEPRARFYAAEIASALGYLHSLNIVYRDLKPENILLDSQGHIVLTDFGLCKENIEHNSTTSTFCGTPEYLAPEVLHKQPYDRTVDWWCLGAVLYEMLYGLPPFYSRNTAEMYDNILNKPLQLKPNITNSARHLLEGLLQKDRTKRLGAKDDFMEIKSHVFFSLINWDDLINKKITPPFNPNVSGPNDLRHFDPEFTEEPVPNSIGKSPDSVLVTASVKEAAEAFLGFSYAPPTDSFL
Particulars: at 0.1 µM.

The target in assay [13] is T1, Serine/threonine-protein kinase Sgk1 (Homo sapiens). The following applies: at 1 µM.
Assay [14] concerns the target T2, Serine/threonine-protein kinase Sgk2 (Homo sapiens) (UniProt Q9HBY8).
T2 sequence (whole entry): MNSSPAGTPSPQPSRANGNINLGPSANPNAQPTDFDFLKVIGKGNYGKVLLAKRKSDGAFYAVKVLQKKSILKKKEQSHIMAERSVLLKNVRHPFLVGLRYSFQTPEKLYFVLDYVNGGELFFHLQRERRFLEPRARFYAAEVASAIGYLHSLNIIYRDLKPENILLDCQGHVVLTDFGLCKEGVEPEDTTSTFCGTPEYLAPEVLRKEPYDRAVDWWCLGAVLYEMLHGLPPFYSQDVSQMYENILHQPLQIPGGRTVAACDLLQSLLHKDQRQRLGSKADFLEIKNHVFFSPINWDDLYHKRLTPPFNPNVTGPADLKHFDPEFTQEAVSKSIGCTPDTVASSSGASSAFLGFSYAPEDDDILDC
Particulars: at 0.1 µM.

Assay [15] concerns the target T2, Serine/threonine-protein kinase Sgk2 (Homo sapiens). Particulars: at 1 µM.
Assay [16] has as its target T3, Serine/threonine-protein kinase Sgk3 (Homo sapiens) (UniProt Q96BR1).
T3 sequence (whole entry): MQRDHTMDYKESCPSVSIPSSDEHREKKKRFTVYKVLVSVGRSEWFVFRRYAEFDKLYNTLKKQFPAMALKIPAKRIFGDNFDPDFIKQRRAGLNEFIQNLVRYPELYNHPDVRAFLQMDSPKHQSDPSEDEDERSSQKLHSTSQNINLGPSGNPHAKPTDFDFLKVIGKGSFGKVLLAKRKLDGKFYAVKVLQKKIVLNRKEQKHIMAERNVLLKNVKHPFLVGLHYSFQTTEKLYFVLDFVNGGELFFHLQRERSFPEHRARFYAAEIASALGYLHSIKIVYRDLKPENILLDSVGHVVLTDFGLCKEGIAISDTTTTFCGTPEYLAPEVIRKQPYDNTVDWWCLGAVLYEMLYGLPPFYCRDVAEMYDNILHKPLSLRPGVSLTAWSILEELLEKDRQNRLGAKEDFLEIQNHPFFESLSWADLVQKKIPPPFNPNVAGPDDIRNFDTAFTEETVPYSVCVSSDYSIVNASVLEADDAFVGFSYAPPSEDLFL
Particulars: at 0.1 µM.

The target of assay [17] is T3, Serine/threonine-protein kinase Sgk3 (Homo sapiens). The following applies: at 1 µM.
The target in assay [18] is 5'-AMP-activated protein kinase catalytic subunit alpha-1 (Homo sapiens) (UniProt Q13131). Particulars: at 0.1 µM.
5'-AMP-activated protein kinase catalytic subunit alpha-1 (Homo sapiens), sequence (Q13131 whole entry, looked up): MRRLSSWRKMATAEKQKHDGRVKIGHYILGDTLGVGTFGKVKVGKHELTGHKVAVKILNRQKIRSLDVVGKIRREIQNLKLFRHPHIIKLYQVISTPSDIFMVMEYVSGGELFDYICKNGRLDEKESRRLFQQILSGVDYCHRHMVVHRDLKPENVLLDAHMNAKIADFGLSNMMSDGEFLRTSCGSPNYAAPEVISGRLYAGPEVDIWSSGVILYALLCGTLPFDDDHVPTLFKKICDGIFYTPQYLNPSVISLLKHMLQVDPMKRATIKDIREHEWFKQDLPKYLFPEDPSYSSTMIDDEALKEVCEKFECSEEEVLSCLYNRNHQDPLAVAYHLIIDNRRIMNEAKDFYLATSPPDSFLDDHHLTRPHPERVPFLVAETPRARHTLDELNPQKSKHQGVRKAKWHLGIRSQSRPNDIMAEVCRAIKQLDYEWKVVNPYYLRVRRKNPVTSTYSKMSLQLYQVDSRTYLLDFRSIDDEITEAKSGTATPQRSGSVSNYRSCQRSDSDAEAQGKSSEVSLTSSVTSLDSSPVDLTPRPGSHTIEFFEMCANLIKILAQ
Assay [19] shares this target. Particulars: at 1 µM.
Assay [20] addresses 5'-AMP-activated protein kinase catalytic subunit alpha-2 (Homo sapiens) (UniProt P54646). Particulars: at 0.1 µM.

Ribosomal protein S6 kinase alpha-3 (Homo sapiens), sequence (P51812 whole entry): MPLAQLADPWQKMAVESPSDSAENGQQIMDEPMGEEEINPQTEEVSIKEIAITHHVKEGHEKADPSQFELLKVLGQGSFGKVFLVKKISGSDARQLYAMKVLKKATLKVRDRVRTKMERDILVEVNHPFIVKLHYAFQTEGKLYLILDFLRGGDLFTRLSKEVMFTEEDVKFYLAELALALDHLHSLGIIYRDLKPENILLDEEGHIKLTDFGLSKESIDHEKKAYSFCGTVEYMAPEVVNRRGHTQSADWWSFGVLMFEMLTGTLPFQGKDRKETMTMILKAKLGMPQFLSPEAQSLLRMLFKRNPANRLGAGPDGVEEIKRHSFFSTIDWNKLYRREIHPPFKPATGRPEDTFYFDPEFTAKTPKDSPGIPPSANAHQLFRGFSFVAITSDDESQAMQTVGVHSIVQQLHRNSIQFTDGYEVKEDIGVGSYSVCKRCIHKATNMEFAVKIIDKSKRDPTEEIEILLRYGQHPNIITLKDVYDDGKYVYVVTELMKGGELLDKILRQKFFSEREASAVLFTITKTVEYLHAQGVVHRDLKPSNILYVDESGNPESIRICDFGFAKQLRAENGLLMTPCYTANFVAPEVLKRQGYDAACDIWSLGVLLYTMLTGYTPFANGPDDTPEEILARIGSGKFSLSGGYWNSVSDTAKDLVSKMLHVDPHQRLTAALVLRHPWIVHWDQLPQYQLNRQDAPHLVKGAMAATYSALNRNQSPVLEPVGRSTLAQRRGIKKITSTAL
Rho-associated protein kinase 2 (Homo sapiens), sequence (O75116 whole entry, looked up): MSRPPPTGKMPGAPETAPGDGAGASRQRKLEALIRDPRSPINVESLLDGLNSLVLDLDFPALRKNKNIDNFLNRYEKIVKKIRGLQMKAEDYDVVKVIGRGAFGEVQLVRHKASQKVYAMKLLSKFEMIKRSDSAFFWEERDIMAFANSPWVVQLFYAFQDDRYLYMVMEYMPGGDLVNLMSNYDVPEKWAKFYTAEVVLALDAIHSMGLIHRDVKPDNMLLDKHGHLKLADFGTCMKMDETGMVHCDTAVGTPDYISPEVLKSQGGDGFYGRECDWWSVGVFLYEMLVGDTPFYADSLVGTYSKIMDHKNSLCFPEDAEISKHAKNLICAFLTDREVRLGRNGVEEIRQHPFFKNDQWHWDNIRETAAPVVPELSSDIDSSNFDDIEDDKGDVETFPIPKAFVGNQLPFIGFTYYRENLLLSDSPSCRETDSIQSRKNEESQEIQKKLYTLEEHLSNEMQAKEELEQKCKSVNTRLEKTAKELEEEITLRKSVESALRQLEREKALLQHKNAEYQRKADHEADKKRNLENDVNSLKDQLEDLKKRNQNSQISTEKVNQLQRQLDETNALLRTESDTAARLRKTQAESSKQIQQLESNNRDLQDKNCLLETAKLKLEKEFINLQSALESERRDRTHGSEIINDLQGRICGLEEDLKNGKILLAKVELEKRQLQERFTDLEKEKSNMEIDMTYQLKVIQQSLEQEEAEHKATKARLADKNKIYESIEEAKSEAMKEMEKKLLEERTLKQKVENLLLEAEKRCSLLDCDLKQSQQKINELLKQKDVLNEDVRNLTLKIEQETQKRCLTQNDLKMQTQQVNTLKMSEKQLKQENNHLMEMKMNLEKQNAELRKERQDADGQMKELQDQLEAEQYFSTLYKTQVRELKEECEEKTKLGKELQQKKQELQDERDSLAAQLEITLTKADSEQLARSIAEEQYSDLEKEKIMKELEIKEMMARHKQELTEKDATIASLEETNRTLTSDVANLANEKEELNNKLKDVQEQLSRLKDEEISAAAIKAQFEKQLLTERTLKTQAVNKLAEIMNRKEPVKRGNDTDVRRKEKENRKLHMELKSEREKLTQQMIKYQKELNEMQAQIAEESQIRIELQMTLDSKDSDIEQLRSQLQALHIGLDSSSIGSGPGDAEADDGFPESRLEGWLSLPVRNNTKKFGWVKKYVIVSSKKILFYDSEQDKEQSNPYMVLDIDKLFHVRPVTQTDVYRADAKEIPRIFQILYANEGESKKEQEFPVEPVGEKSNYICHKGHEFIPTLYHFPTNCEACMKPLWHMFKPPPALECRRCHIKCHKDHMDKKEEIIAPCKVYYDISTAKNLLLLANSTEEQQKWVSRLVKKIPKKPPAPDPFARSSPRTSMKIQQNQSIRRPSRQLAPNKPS
Rho-associated protein kinase 1 (Homo sapiens), sequence (Q13464 2-1354 limits assumed): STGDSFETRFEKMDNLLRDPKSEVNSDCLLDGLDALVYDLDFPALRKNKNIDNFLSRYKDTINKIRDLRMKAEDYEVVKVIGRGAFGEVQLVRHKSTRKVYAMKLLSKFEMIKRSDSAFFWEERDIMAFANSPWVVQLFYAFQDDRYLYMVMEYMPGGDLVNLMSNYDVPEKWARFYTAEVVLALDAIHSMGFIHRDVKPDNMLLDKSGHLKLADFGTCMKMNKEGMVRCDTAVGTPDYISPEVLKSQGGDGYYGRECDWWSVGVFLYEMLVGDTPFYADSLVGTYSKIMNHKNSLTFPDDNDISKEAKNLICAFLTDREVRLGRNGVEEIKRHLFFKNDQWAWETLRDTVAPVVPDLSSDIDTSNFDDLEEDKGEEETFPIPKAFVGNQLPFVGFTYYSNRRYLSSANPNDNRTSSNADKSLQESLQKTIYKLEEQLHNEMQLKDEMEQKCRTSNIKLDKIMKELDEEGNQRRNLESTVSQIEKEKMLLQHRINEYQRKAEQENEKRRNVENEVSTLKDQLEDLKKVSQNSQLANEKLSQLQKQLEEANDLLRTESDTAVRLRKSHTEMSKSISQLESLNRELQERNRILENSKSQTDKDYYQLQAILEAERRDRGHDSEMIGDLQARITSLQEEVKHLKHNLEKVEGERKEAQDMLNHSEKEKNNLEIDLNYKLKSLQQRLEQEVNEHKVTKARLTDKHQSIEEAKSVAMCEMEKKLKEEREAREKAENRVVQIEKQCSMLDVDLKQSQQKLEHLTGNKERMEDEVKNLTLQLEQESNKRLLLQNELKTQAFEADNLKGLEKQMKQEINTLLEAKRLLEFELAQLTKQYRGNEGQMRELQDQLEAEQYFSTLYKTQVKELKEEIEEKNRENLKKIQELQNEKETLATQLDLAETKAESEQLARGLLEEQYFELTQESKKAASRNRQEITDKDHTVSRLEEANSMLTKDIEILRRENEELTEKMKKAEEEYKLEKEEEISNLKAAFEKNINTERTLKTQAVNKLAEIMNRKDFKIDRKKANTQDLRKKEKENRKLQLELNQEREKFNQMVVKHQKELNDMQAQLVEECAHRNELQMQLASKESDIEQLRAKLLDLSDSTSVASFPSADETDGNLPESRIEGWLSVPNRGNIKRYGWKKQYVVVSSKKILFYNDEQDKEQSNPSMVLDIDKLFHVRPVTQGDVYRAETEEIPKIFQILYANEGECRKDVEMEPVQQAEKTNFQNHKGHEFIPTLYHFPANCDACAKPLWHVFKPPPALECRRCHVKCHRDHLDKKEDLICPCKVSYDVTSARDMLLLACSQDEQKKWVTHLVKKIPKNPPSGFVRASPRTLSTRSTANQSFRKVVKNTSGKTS
5'-AMP-activated protein kinase catalytic subunit alpha-2 (Homo sapiens), sequence (P54646 whole entry, looked up): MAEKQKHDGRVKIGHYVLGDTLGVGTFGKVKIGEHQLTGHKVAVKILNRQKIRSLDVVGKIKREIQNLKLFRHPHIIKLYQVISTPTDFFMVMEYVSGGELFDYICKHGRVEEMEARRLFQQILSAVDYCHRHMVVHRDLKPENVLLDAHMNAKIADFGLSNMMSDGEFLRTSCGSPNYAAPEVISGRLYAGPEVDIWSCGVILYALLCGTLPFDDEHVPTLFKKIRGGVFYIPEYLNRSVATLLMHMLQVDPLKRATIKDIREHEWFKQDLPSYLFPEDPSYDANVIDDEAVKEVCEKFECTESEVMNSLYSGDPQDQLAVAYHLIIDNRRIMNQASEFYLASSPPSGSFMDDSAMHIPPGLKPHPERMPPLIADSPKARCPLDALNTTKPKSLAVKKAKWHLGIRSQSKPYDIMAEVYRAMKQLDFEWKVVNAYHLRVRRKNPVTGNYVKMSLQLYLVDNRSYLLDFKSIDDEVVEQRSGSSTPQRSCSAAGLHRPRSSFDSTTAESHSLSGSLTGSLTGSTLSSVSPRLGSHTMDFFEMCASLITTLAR

Usually inhibition stands for the relative decrease from the control value, in per cent. Turning to `COc1cccc(-n2cnc3c(N/N=C/c4ccncc4)ncnc32)c1`, the inhibition in assay [1] is 1.07%; in [2], 3.27%; in assay [3] it was 6.91%; in assay [4], 2.62%; in assay [5], 4.66%; in assay [6], 2.12%. In addition, the inhibition in assay [7] was 4.76%; in [8], -0.37%; in assay [9], 0.82%; in assay [10], -0.06%; in [11] it was 1.9%; in assay [12], 1.3%. Moreover, the inhibition worked out at 4.05% in assay [13]; 1.67% in assay [14]; 2.41% in assay [15]; 3.19% in assay [16]; 3.83% in assay [17]; 1.05% in [18]. For the same molecule, the inhibition was 3.79% in [19] and -1.1% in assay [20].
With `COc1ccc2ncn(-c3cc(O[C@H](C)c4ccccc4Cl)c(C(N)=O)s3)c2c1`, the inhibition is 2.68% in assay [1]; 1.42% in [2]; 2.59% in assay [3]; -0.02% in assay [4]; 0.44% in assay [5]; -1.13% in [6]. Also, the inhibition is -0.23% in assay [7]; 1.47% in assay [8]; 1.88% in assay [9]; 0.03% in [10]; 3.6% in assay [11]; 2.42% in [12]. Further, the inhibition was determined as 2.1% in assay [13]; 0.49% in assay [14]; 2.09% in assay [15]; 3.92% in assay [16]; 5.77% in assay [17]; 2.16% in [18]. Besides, the inhibition in [19] stood at 2.45%; in assay [20] it was 2.54%.
Take `O=C(Nc1n[nH]c2nc(-c3ccco3)ccc12)C1CC1`: the inhibition was 3.74% in assay [1]; 1.89% in assay [2]; 3% in assay [3]; 0.92% in [4]; 0.86% in [5]; -0.05% in [6]. Further, the inhibition is 0.78% in assay [7]; 0.54% in assay [8]; 1.46% in assay [9]; 0.59% in [10]; 0.71% in [11]; 2.03% in [12]. Also, the inhibition is 0.33% in assay [13]; 0.71% in assay [14]; 0.28% in assay [15]; -0.55% in [16]; 1.28% in assay [17]; -0.2% in assay [18]. Also, the inhibition turned out to be 1.85% in [19] and 1.32% in [20].
Consider `C#Cc1cccc(Nc2ncnc3ccc(OCCCCNCCS(C)(=O)=O)cc23)c1`, for which the inhibition was found to be 2.52% in assay [1]; 3.83% in [2]; 6.92% in [3]; 3.85% in assay [4]; 5.51% in [5]; 2.14% in assay [6]. For the same molecule, the inhibition in assay [7] amounted to 3.87%; in [8] it was 3.31%; in [9], 4.55%; in assay [10], 1.75%; in [11], 3.55%; in assay [12], 3.74%. Also, the inhibition in assay [13] was 5.99%; in [14] it was 3.88%; in [15], 4.33%; in [16], 3.82%; in assay [17], 4.46%; in assay [18] it was 4.2%. The inhibition in assay [19] was 6.4%; in assay [20], 4.13%.
With `Clc1ccc(CNc2nccc(-c3cnn4ncccc34)n2)cc1`, the inhibition in assay [1] turned out to be 1.31%; in assay [2], 2.04%; in assay [3] it was 2.71%; in assay [4], 1.41%; in [5], 1.24%; in assay [6], 0.05%. The inhibition in assay [7] stood at 0.52%; in assay [8], 0.62%; in [9], 0.33%; in [10], 2.62%; in assay [11] it was 0.72%; in assay [12] it was 0.33%. Also, the inhibition in [13] was 3.99%; in assay [14], 3.3%; in assay [15], 1.91%; in assay [16], 0.59%; in assay [17], 0.73%; in assay [18] it was -0.21%. Moreover, the values for the inhibition in assay [19] and in assay [20] were 1.83% and -4.66%, respectively.
In the case of `CCC(=O)Nc1ccc(C)c(-c2ccc(C(=O)NCC3CC3)cc2)c1`, the inhibition worked out at 4.2% in assay [1]; 2.63% in assay [2]; 3.64% in [3]; 0.56% in assay [4]; 0.53% in assay [5]; 0.82% in [6]. Further, the inhibition in assay [7] came out at 0.79%; in assay [8], 1.75%; in [9], 2.09%; in [10] it was 0.01%; in assay [11], 1.25%; in [12], 1.88%. In addition, the inhibition in [13] came out at 2.02%; in [14], 1.32%; in assay [15], 0.49%; in assay [16], 2.14%; in assay [17], 2.43%; in [18] it was 1.31%. Also, the inhibition in [19] was 2.54%; in assay [20] it was 4.95%.
Consider `CN(C)c1ccc2c(c1)/C(=C/Nc1ccc(S(N)(=O)=O)cc1)C(=O)N2`, for which the inhibition in assay [1] came out at 5.77%; in [2] it was 5.46%; in assay [3], 13.3%; in assay [4], 1.57%; in assay [5] it was 11.6%; in assay [6], 2.82%. Further, the inhibition was determined as 14.7% in assay [7]; 5.18% in [8]; 25.9% in [9]; 4.28% in assay [10]; 20.9% in [11]; 2.27% in [12]. Besides, the inhibition in assay [13] is 5.38%; in assay [14] it was 0.91%; in assay [15], -1.11%; in assay [16], 1.07%; in [17] it was -1.85%; in assay [18], 10.2%. The values for the inhibition in assay [19] and in assay [20] were 44.5% and 7.02%, respectively.
Regarding `COc1cc(Nc2ncc3c(C)nc(-c4cccc(Oc5ccccc5)c4)n3n2)cc(OC)c1OC`, the inhibition in assay [1] is 1.17%; in [2] it was 0.99%; in assay [3] it was -0.91%; in assay [4], 1.56%; in assay [5], 7.14%; in [6], 0.9%. Also, the inhibition in [7] was 8.61%; in assay [8], 2.77%; in assay [9], 14.4%; in assay [10], 2.59%; in [11], 13.2%; in assay [12], 2.08%. Moreover, the inhibition in assay [13] was -0.71%; in assay [14], 1.09%; in [15] it was -2.63%; in [16], 0.96%; in assay [17] it was -0.95%; in assay [18], 1.87%. Further, the inhibition in assay [19] is 13%; in assay [20], 0.57%.
Regarding `CS(=O)(=O)CCNCc1cc(-c2cc3c(Nc4ccc(OCc5cccc(F)c5)c(Cl)c4)ncnc3s2)cs1`, the inhibition in [1] is 4.5%; in assay [2], 3.92%; in [3], 5.77%; in assay [4], -0.03%; in assay [5], 1.94%; in assay [6] it was 1.24%. Moreover, the inhibition was 1.57% in assay [7]; 3.28% in assay [8]; 2.95% in assay [9]; 0.77% in [10]; 2.5% in [11]; 2.39% in assay [12]. Moreover, the inhibition was 1.38% in assay [13]; 5.74% in assay [14]; 2.6% in [15]; 3.92% in assay [16]; 6.65% in assay [17]; 2.39% in [18]. Besides, the inhibition in assay [19] came out at 3.88%; in assay [20], 5.96%.
As for `CN(c1ccc(NC(=O)Nc2c(Cl)cccc2Cl)cc1)c1ccnc(Nc2cccc(CS(C)(=O)=O)c2)n1`, the inhibition was 2.01% in [1]; 3.46% in assay [2]; 9.15% in [3]; 2.34% in assay [4]; 4.66% in [5]; 2.08% in assay [6]. Further, the inhibition is 3.81% in [7]; -2.19% in assay [8]; 1.78% in assay [9]; 0.45% in [10]; 1.06% in [11]; 1.73% in assay [12]. The inhibition in [13] amounted to 7.64%; in assay [14], 5.92%; in [15], 22.8%; in assay [16], 3.73%; in assay [17] it was 4.02%; in assay [18], 2.22%. Besides, the inhibition was 3.05% in assay [19] and -0.21% in assay [20].
As to `O=C1Nc2ccc(I)cc2C1=Cc1cc(Br)c(O)c(Br)c1`, the inhibition in [1] came out at 2.32%; in assay [2], 2.42%; in [3], 4.03%; in assay [4], 0.5%; in assay [5], 2.27%; in [6], 1.27%. Besides, the inhibition in assay [7] worked out at 1.7%; in assay [8], 2.5%; in assay [9] it was 3.82%; in assay [10] it was 1.37%; in assay [11], 3.84%; in [12], 0.41%. Moreover, the inhibition in [13] stood at 2.04%; in assay [14], 1.05%; in assay [15] it was 0.89%; in assay [16] it was 3.3%; in [17], 1.73%; in [18] it was 1.53%. Also, the inhibition was 3.41% in [19] and 6.97% in assay [20].
